PubChem BioAssay AID652283 (National Center for Advancing Translational Sciences (NCATS), 2013)
“And” between values parts separate entries of the source, which are not always exact repeats. Identical values can stand only once. Inconclusive results are not listed. Where a structure was tested more than once in an assay, its records may differ in their call. The source made the active and inactive calls. The call rests on the fitted dose curve; in most records, active means well fitted inhibition curve with a large enough effect; inconclusive means small, poorly fitted or top-dose-only effect; inactive means no such curve, though single readings can be large or run the other way.

Test: qHTS Assay for Lipid Storage Modulators: COS7 Assay against Probe and Analogs
Settings: COS7 lipid droplet area, BODIPY imaging, 18 h; cells loaded with 400 µM oleic acid
Source text: Storing lipids as a reservoir for energy or the anabolism of elementary metabolites is a common feature of probably all cells and is conserved from bacteria to humans. The universal cellular lipid storage organelle is the so-called lipid storage droplet (LD). Although ubiquitous, LDs share a simple structure composed of a hydrophobic core that harbors the storage lipids, which is shielded by a droplet-specific phospholipid monolayer to which proteins are attached. The current model of LD biogenesis involves an incorporation of the lipid core into the membrane leaflets of the endoplasmic reticulum (ER) followed by a subsequent budding-like maturation of a LD, which ultimately pinches off. Once released, LD volume can increase by localized lipogenesis or fusion of existing droplets. Storage lipids are re-mobilized enzymatically by lipase activity. Lipase regulation in the adipocyte is heavily studied and involves multiple components including catecholamine signaling, the LD-associated proteins Perilipin and comparative gene identification-58 (CGI-58) and at least two lipases named hormone sensitive lipase (HSL) and adipocyte triglyceride lipase (ATGL). LD regulation outside of the adipocyte is poorly understood and only few components are known. However, there is an urgent need to learn more about ectopic fat depots as mislocalized storage of lipids, for example in the liver or muscle, is an eminent health problem associated with insulin resistance or the metabolic syndrome. We developed a laser-scanning cytometer assay to enable 1,536-well screening and combined the results of the small molecules screen with an RNAi database based on lipid storage. In this assay we tested analogs of the probe against a mammalian cell line (COS7), to see if these small molecules could disrupt lipid storage. NIH Molecular Libraries Probe Production Centers Network [MLPCN] NIH Chemical Genomics Center [NCGC] MLPCN Grant: MH085686 Assay Submitter (PI): Mathias Beller, Max-Planck-Institut fur Biophysikalische Chemie
COS7 cells were obtained from ATCC (CRL-1651), 5500 cells/well were dispensed into Corning 96 well imaging plate (catalog # 3340), and cultured in 100 uL of 1:1 DMEM medium (PAA) contain 10% fetal bovine serum (FBS) for 24 hours at 37 degrees C, 95% humidity, and 5% CO2. The medium was exchanged for compound treatment. Compound treatment occurred in 150 microL serum reduced medium (5% FBS) and 0.2% DMSO in presence of 400 microM oleic acid for 17-18 h. Cells were then fixed (3.7 % formaldehyde in PBS, 5 min), permeabilized (0.1% Triton X100, 5 min) and washed three times with PBS. Lipid droplets (1:2000 BODIPY 493/503) and nuclei (1:1000 Hoechst 33342) were stained for 1h. Imaging was performed in a Zeiss Axiovert automatic microscope. Number of lipid droplet accumulated in […] cells were analyzed using visual examination of the microscopic images and additional quantification by image segmentation using Cell Profiler.

Row | Structure (SMILES) | Potency | max response
1 | CCOc1ccc(CCNC(=O)c2cc3sccc3n2Cc2ccc(Cl)c(F)c2)cc1OCC | 0.296 µM (active) | 
2 | CN(C)CC(=O)NC1CCCc2c1cnn2-c1ccc(F)cc1F (stereo not given) |  | 19.8% (inactive)
3 | CCOc1ccc(CCNC(=O)c2cc3ccccc3n2Cc2cc(C)cc(C)n2)cc1OCC | 1.48 µM (active) | 
4 | CCOc1ccc(CCNC(=O)c2ccnn2Cc2cccc(C)c2)cc1OCC | 13.2 µM (active) | 
5 | CC1=C(C(=O)NC2CCCc3c2cnn3-c2ccc(F)cc2F)OCCO1 (stereo not given) | 13.2 µM (active) | 
6 | CCOc1ccc(CCNC(=O)c2cc3sccc3n2Cc2ccccn2)cc1OCC | 1.48 µM (active) | 
7 | O=C(NC1CCCc2c1cnn2-c1ccc(F)cc1F)c1cccc(=O)[nH]1 (stereo not given) |  | 14.9% (inactive)
8 | O=C(NC1CCCc2c1cnn2-c1ccc(F)cc1F)c1cnon1 (stereo not given) |  | 13.2% (inactive)
9 | CCOC(=O)C1CCN(C(=O)C(C)(C)NC(=O)Nc2cccc(-c3csc(C)n3)c2)CC1 |  | 3.3% (inactive)
10 | O=C(Nc1cccc2nn(-c3ccc(F)cc3)cc12)c1ccccn1 |  | 9.12% (inactive)
11 | O=C(NCCc1ccc2c(c1)OCO2)c1cc2sccc2n1Cc1ccccc1 |  | 19.6% (inactive)
12 | CCNC(=O)C1CCN(C(=O)C(C)(C)NC(=O)Nc2ccccc2Cl)CC1 |  | -3.83% (inactive)
13 | CCn1c(C(=O)NCCc2ccc(OC)c(OC)c2)cc2sccc21 |  | 3.82% (inactive)
14 | CCOc1ccc(CCNC(=O)c2cc3sccc3n2Cc2ccc(-n3cncn3)cc2)cc1OCC | 5.9 µM (active) | 
15 | Cc1ccc(NC(=O)c2ccc(CN3CCN(C)CC3)cc2)cc1Nc1nc(-c2cccnc2)cs1 |  | -0.902% (inactive)
16 | CCOC(=O)C1CCN(C(=O)C2(NC(=O)Nc3ccccc3Cl)CC2)CC1 |  | -17.2% (inactive)
17 | CCOC(=O)C1CCN(C(=O)C2(NC(=O)Nc3ccc(F)cc3F)CCCCC2)CC1 | 16.6 µM (active) | 
18 | CCOc1ccc(CCNC(=O)c2cc3ccccc3o2)cc1OCC | 29.6 µM (active) | 
19 | O=C(c1cc2sccc2n1Cc1ccccc1)N(CCc1ccc(O)c(O)c1)Cc1ccccc1 |  | 10.7% (inactive)
20 | O=C(NC1CCCc2c1cnn2-c1ccc(F)cc1F)c1cnccn1 (stereo not given) |  | -14.9% (inactive)

Row | Structure (SMILES) | Potency | max response
21 | O=C(NC1CCCc2c1cnn2-c1ccc(F)cc1F)c1cccs1 (stereo not given) |  | -60.6% (inactive)
22 | O=C(NC1CCCc2c1cnn2-c1ccc(F)cc1F)c1ccccn1 (stereo not given) | 16.6 µM (active) and 14.8 µM (active) | 16% (inactive)
23 | CCOc1ccc(CCNC(=O)c2cc3sccc3n2Cc2ccncc2)cc1OCC | 2.96 µM (active) | 
24 | CC(C)(C)OC(=O)NCCOCCOCCOc1cccc(-n2ncc3c2CCCC3NC(=O)c2ccccn2)c1 (stereo not given) | 14.8 µM (active) | 
25 | CCOc1ccc(CCNC(=O)c2ccc(C3(C(F)(F)F)N=N3)cc2)cc1OCC | 7.43 µM (active) | 
26 | O=C(NC1CCCc2c1cnn2-c1ccc(F)cc1F)c1ccccc1 (stereo not given) | 14.8 µM (active) | 
27 | CCOC(=O)C1CCN(C(=O)C(C)(C)NC(=O)Nc2ccc(Cl)cc2Cl)CC1 | 6.62 µM (active) | 
28 | CCOC(=O)C1CCN(C(=O)C(C)(C)NC(=O)Nc2cccc(OC)c2)CC1 | 16.6 µM (active) | 
29 | CCOC(=O)C1CCN(C(=O)C2(NC(=O)Nc3ccccc3Cl)CCCCC2)CC1 |  | -103% (inactive)
30 | CCOc1ccc(CCNC(=O)c2cc3sccc3n2C(C)C)cc1OCC | 1.18 µM (active) | 
31 | CCOc1ccc(CCNC(=O)c2cc3ccccc3n2C)cc1OCC | 16.6 µM (active) | 
32 | CCOc1ccc(CCNC(=O)c2ccc3[nH]ccc3c2)cc1OCC |  | 20.9% (inactive)
33 | CCOc1ccc(CCNC(=O)c2cc3sccc3n2C)cc1OCC | 8.33 µM (active) | 
34 | CCOc1ccc(C(C)CNC(=O)c2cc3sccc3n2Cc2ccccc2)cc1OCC (stereo not given) | 11.8 µM (active) | 
35 | O=C(NC1CCCc2c1cnn2-c1ccc(O)cc1)c1ccccn1 (stereo not given) | 10.5 µM (active) | 
36 | Cc1cc(SCc2sc(-c3ccc(C(F)(F)F)cc3)nc2C)ccc1OCC(=O)O |  | 14.2% (inactive)
37 | CCOc1ccc(CCNC(C)=O)cc1OCC |  | -6.62% (inactive)
38 | O=C(NC1CCCc2c1cnn2-c1ccc(F)cc1F)c1ccc(C2(C(F)(F)F)N=N2)cc1 (stereo not given) |  | 3.15% (inactive)
39 | CCOc1ccc(CCNC(=O)c2cc3sccc3n2Cc2ccccc2)c(F)c1OCC | 16.6 µM (active) | 
